Experimental data reported in PubChem BioAssay (NCI).
Values joined by “and” are separate entries in the source; they are usually repeats but may differ in a detail not shown here. Identical values can stand only once. This is part of a sample that, as a whole, favours compounds with a hit. Of some 83,000 tested, about 20% had one in any assay.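 Testing used 96-well plates and a 48-hour single-concentration exposure. Example: -40 means 40% of the starting cells died.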 Active and inactive are the calls of the source. How the source made its calls: active means growth percent below 10; inactive means the rest.

How the values were obtained:
Assay in all cases: NCI-60 one-dose screen, 48 h (100 = growth as untreated, 0 = no growth, -100 = all killed)
Conditions in all cases: 10 µM unless noted
[1] = system: T-47D breast
[2] = system: BT-549 breast
[3] = system: SW-620 colon
[4] = system: MCF7 breast
[5] = system: HCT-116 colon
[6] = system: HCC-2998 colon
[7] = system: KM12 colon
[8] = system: MDA-MB-435 melanoma

Measured: growth

CCc1cnc2ccccc2c1/C=C/c1ccc(N(C)C)cc1
inactive: [1] 31.3% | [2] 49.8% | [3] 32.1% | [4] 20% | [5] 24.6% | [6] 68.4% | [7] 25.5%

CCOc1ccc2c(c1)/C(=C\C=C\C1CC(C)C3CC(OCC)CCC3N1CC)CC(C)N2CC (configuration not stated)
active: [1] 9.32% | [2] 0.574% | [4] 3.06% | [7] 0.998%
inactive: [3] 17.1% | [6] 28.5%

O=C1c2ccccc2Cc2cccc(Cl)c21
inactive: [1] 92.8% | [2] 93.3% | [3] 112% | [4] 96.1% | [5] 97.4% | [6] 81% | [7] 106%

Oc1ccc2ccccc2c1N=Nc1ccccn1
inactive: [1] 12.7% | [8] 49.9% | [6] 45.2% | [7] 34.4%
active: [4] 0.0702% | [5] 1.41%

CCCCCCCCCCCC1N=C(N)N=C(N)N1c1cccc(Br)c1 (configuration not stated)
active: [3] -93.9% | [4] -87.8% | [6] -87.7% | [7] -91.8%
inactive: [1] 38.4% | [8] 22.4%

Cc1ccc2c(c1)sc(-c1ccc(N(C)C)cc1)[n+]2C
active: [1] 1.38% | [4] 3.8% | [6] 2.49% | [7] 5.09%
inactive: [2] 11.9% | [3] 12.3%

CN(C)c1ccc(/C=C/c2sc3ccc4ccccc4c3[n+]2C)cc1
active: [1] -10.9% | [3] -63.9% | [4] -9.73% | [5] -71.8% | [6] -91.5%

CC(C)(C)c1ccc(O)c(-c2ccccc2)c1
inactive: [1] 109% | [2] 131% | [3] 98.9% | [5] 102% | [6] 103% | [7] 104%

Cc1oc2c(C)c3oc(=O)cc(C)c3cc2c1CCl
inactive: [1] 53.9% | [2] 68.8% | [3] 76.7% | [4] 49% | [5] 71.1% | [6] 98.8% | [7] 90.1%

O=C1C=CC(O)=CC1=P(c1ccccc1)(c1ccccc1)c1ccccc1
active: [6] -29.4%
inactive: [1] 96.3% | [8] 103% | [3] 98.2% | [4] 91.7% | [7] 99.7%

C/C(=N\NC(=S)N1CC2CCC(CC2)C1)c1ccccn1
active: [7] 9.58%
inactive: [1] 17.4% | [2] 30.4% | [3] 14.3% | [4] 13.3% | [6] 29.3%

CCOc1cc(F)c([N+](=O)[O-])cc1[N+](=O)[O-]
active: [7] -44.7%
inactive: [1] 24.5% | [2] 87.3% | [3] 19.8% | [4] 15.9% | [6] 98.7%

Clc1ccccc1C(c1ccccc1)(c1ccccc1)n1ccnc1
inactive: [1] 13.4% | [2] 42.5% | [3] 43.6% | [4] 18.3% | [5] 22.3% | [6] 52% | [7] 27%

Cc1cccc2c(N)c3ccccc3nc12
inactive: [2] 14%
active: [1] -2.75% | [3] 0.0537% | [4] 5.35% | [5] 0.783% | [6] 2.09% | [7] 9.35%

O=[N+]([O-])c1ccc([I+]c2ccccc2)cc1
active: [1] -20% | [4] -29% | [5] -31.4% | [7] -75.7%
inactive: [8] 20.8% | [3] 19.5% | [6] 46.1%

Oc1ccc2c(c1)CCc1ccccc1-2
inactive: [1] 86.3% | [2] 106% | [3] 103% | [4] 103% | [5] 97.7% | [6] 102% | [7] 113%

CCOc1ccc(Nc2nc3c(s2)C(=O)c2ccccc2C3=O)cc1
inactive: [1] 59% | [2] 87.4% | [3] 70% | [4] 42.9% | [5] 52.7% | [6] 118% | [7] 81.4%

Oc1ccc2ccccc2c1N=Nc1nccs1
active: [5] -20.8% | [6] -5.47%
inactive: [1] 15.5% | [8] 35.3% | [3] 24.7% | [4] 17.1% | [7] 25%

CCCCCCCCCCCCCCCc1ccc(C(=O)C[n+]2ccccc2)cc1
active: [1] -25.1% | [8] -78.1% | [3] -79.1% | [4] -88.6% | [5] -97.7% | [6] -83.4% | [7] -97.7%

CCCOS(=O)(=O)c1ccccc1
inactive: [1] 109% | [2] 129% | [3] 101% | [4] 111% | [5] 107% | [6] 102% | [7] 103%

COC(=O)Nc1nc2ccc(C3(c4ccc(F)cc4)OCCO3)cc2[nH]1
inactive: [1] 47.1% | [2] 47.5% | [3] 30.7% | [4] 15.7% | [5] 25.2% | [6] 16.7% | [7] 25.6%

CN1CCC(CN2c3ccccc3Sc3ccccc32)C1 (configuration not stated)
inactive: [1] 93.6% | [2] 89.4% | [3] 93.7% | [4] 97.7% | [5] 77.6% | [6] 41.4% | [7] 97.2%

CC(C)(C)CC(C)(C)c1ccc(OCCOCCSC(=N)N)cc1
inactive: [2] 28%
active: [8] -64.8% | [3] -2.39% | [4] 4.55% | [5] -65% | [6] -32.3%

CCCCCCCCCCCC[S+](C)CC(=O)[O-] (configuration not stated)
inactive: [8] 47.2% | [3] 69.9% | [4] 58.2% | [5] 45.5% | [6] 34.4% | [7] 30.7%
active: [2] -29.2%

O=C(C[P+](c1ccccc1)(c1ccccc1)c1ccccc1)c1ccccc1
inactive: [1] 89.9% | [3] 97.3% | [4] 90.6% | [5] 76.8% | [6] 93.9% | [7] 101%

Nc1nc(-c2ccccc2)nc(N)c1N=O
active: [3] 1.65%
inactive: [2] 56.3% | [8] 46.7% | [4] 33% | [5] 51.6% | [6] 103% | [7] 58.8%

CN(Cc1ccccc1)c1ccc(SC#N)cc1
inactive: [2] 43.9% | [8] 94.7% | [3] 85.3% | [4] 76.3% | [5] 39.5% | [6] 89.8%

Cc1cc2nc(CC(=O)c3ccncc3)c(=O)[nH]c2cc1C
inactive: [2] 88.9% | [8] 107% | [3] 103% | [4] 88.5% | [5] 88.5% | [6] 102%

CC(=O)N1CC(=O)NC1=S
inactive: [2] 103% | [8] 98.3% | [3] 102% | [4] 94.1% | [5] 102% | [6] 95% | [7] 103%

Oc1ccccc1N=Cc1ccccc1
inactive: [2] 79.7% | [8] 87% | [3] 85.1% | [4] 74.3% | [5] 69.4% | [6] 100% | [7] 74.1%

COc1ccc(Nc2nc3ccc(C(F)(F)F)cc3nc2C(=O)O)cc1
active: [4] -31.5% [100 µM] and -100% [100 µM]

O=C(/C(Cl)=N/O)c1ccc(-c2ccccc2)cc1
inactive: [2] 94.7% | [8] 114% | [3] 110% | [4] 89.5% | [5] 113% | [6] 105% | [7] 108%

C=CCO/N=C/c1cc(NC(=S)c2ccoc2C)ccc1Cl
active: [4] -83.2% [100 µM] and -45% [100 µM]

Cc1ccc(/C=N/Nc2cc(C)c3cccc(C)c3n2)s1
active: [4] -73.1% [100 µM] and -100% [100 µM]

Oc1c(C(Nc2ccccc2)c2ccccc2)ccc2cccnc12 (configuration not stated)
inactive: [2] 49.8% | [8] 23.8% | [3] 45.1% | [4] 16.3% | [5] 19.3% | [6] 44.9%

Oc1ccc(Cl)cc1Cc1cc(Cl)ccc1O
inactive: [2] 37.1% | [8] 36.7% | [3] 26.9% | [4] 31.9% | [6] 50.7%
active: [5] 2.45%

CCOC(=O)C1=C(C(=O)c2ccccc2)C(c2cccc([N+](=O)[O-])c2)C(C(=O)c2ccccc2)=C(C(=O)OCC)N1
inactive: [2] 89.9% | [8] 91.6% | [3] 70.2% | [4] 13% | [5] 37.5% | [6] 105% | [7] 75.8%

CN(C)CC(C)(CN(C)C)C(=O)/C=C/c1c(Cl)cccc1Cl
active: [3] 4.63% | [4] -60.9% | [5] -41.2% | [7] -25.7%
inactive: [2] 51.1% | [8] 13.1% | [6] 37.2%
